Measurements as given in the supplement of paper PMC6555819.

Test system: VDR:RXRa (NR concentration 270 nM, RXRa partner concentration 90 nM)
Assay: PBM binding z-score (relative to random genomic background probes); higher = stronger binding; sequences stand for … in GC…GCGATTGACAGCGTAGAATGAAGG
Protocol: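 Protein-binding microarray (Agilent 4x180K custom design, double-stranded 60-nt probes: 5' GC cap, 34-nt variable region, 24-nt constant primer region; full probe sequence given). Purified or IVT nuclear receptor:RXRα heterodimers (3:1 NR:RXRα, mostly 270:90 nM) or homodimers were incubated for 1 h in PBS with 2% milk and no ligand, then detected with Alexa488 antibodies. Fluorescence from o1-orientation probes (~5 replicates averaged) was converted to z-scores against 500 random hg19 background probes. Variable regions are seed direct-repeat (DR0–DR5) sites, all their single-nucleotide variants and half-site ablations.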

Sequence	PBM binding z-score
CATACGGGGTCAGCTAGGCCAGAGTAGGGACGGC	6
AGTCAAAGTTCATCTAAGTAACGTAAGATATGCT	4.76
ATCTCTAGGTGAAGATAGTTCAGTGAATGCAAAT	0.849
ATCTCTAGGTAAAGATAGTTCTGTGAATGCAAAT	0.285
TCTCGGAGGACACGTAAGGTCAGAGCTCGACATC	2.69
CGTCCAAGGTCAAGGGTCAGTGAAGAGATGACGG	5.63
GGATCGAGGGCAAGTTGATAGCAGAGTTTGATGG	0.959
GCTGCTAGGCCAACTGATGGTCAGCTAAAGCTCG	-0.87
CCTAGTTGGTCAGGAGGTTACACACCGGATATGA	0.869
GTACTAAGGTGAATAGGTCGTTGATGAGTAGGCG	1.24
TCTAGTCGGTCACGGAGGTCACACACGACGGGTA	6.56
CTCGAAAGGTCGTGCTCAGGTGAGTATTCCAAAC	3.26
GCTGCTGGGTCAGGTTGGTCAGCTAACGGGTACG	0.554
CCTACTGGGCCAAAGGTCATTCATTCCAATGCTC	4.67
CCTACTGGGCCAAAAAGGTCATTGAGGCCGATAA	6.03
GCTAGTTGGTCAGTAAAAGGTCACATACCGGTCG	3.89
TAGCCTAGGTCATTGGGCCATTATAGTACGCATC	2.54
CCGACTGGGGGAAAGGTTACCATACTCAGTACGA	1.79
AGAATGAGGTTATTAAGATCAGGGCATTGCGGTC	3.01
TCTAGTAGATCAATAGAGGTTAAGAAAGTGCGCT	1.84

Sequence	PBM binding z-score
TCTCGGAGGACACGAAAGGTCAGAGATCGACATC	3.42
ACAGACAGGTGAGTGAAGGTAACTCGGCTGGACG	-0.336
CCTACTGGGCCGAAAAGGTCATTGATGCCGATAA	4.48
TCATACAGGTAAAAGGTGAAAGTCGGTGTGGTAA	1.64
CCAGACAGGTGAAAGGTACCTCAGTCTGGTACGC	0.0967
ATCTCTAGGTAAAGTTCACTGAAAGATCGATAGA	2.89
CCTAGCAGGCCAGGGTCACTGAAGCATTTCGCTT	2.68
ACTAGTTGGTCAGCTGAGGTCAAACACAATTCGG	4.9
CCTAGCAGGCCAATCTGGGTCACTTAAGGCTTGA	0.526
ACTAGCAGGCCAAGGGTCACTCTAGATTAGTCCG	2.58
TCTTGTAGATCAATAGTGGTTAAGAAAGTGCGCT	0.673
TAGCCTAGGTCATTCAGGGGCCTGTATAGAAAGC	2.69
TCTTGTAGATCAATAGAGGTTGAGAAAGTGCGCT	0.789
ATCTCTAGGTAAAAATTCAGTGAATCCCGAGGAT	-0.13
CGTCCAGGGTCAGAGAGGTCAGTGAATGCCGAGT	7.46
AGTAAAAGTTCAGGACGAGGTAACGTAAAGCACG	2.66
CCTACAGGGCCACGAAAGGTCATTGATTCAGTGA	4.61
TTACCAAGGTGAGCCGAGGTCGTTGATCCAACTC	4.51
ATCGAGAGGTCGAGGTGAGTATAGAGAAAGGGAA	2.41
ACAGACAGGTTATGAAGGTAACTCAGGCTATCAT	1.3
